What was measured:
[1] = test system: Human papillomavirus type 1a protein E7 (residues 44-93); experiment: HPV1a E7 fragment binders on microarrays, primary screen, biochemical, small-molecule microarray, residues 44-93, 635 nm fluorescence (AID 1108); settings: small-molecule microarray binding, fluorescence 635 nm; higher = more signal;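 also: E7 fragment applied at 1 µg/mL in TBST for 1 h at 4 C; score combines spot fluorescence with its signal to noise ratio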
[2] = modulators of HCV replicon luciferase signal, primary screen, HCV replication inhibitor project, Huh7 cells, luciferase reporter (AID 1109); settings: 48 h, higher = more signal;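 also: huh7 hepatoma cells harbouring a luciferase neomycin HCV replicon reporter; luciferase luminescence as measure of HCV replicon replication; test concentration not given here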
[3] = biological target: Left-right determination factor 2 (Homo sapiens) (UniProt O00292); experiment: LEFTY2 binders on small-molecule microarrays, primary screen, biochemical, small-molecule microarray, 635 nm fluorescence scan (AID 1110); settings: LEFTY2 binding, higher = more signal
[4] = biological target: Calmodulin-1 (Homo sapiens) (UniProt P0DP23); experiment: CALM1 binders on microarrays, EGTA buffer, profiling panel, biochemical, small-molecule microarray, Cy5-labelled CALM1 (AID 1111); settings: Cy5-CALM1 binding fluorescence, higher = more signal;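 also: labelled calmodulin applied in Tris saline Tween buffer holding calcium plus EGTA and DTT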
[5] = biological target: Calmodulin-1 (Homo sapiens) (UniProt P0DP23); experiment: calcium-bound CALM1 binders on microarrays, profiling panel, artefact control for SMM control-protein annotation, biochemical, small-molecule microarray, Cy5-labelled CALM1, plus calcium (AID 1112); settings: Cy5-CALM1 binding fluorescence, higher = more signal;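 also: score merges spot fluorescence with signal to noise from triplicate slides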
[6] = small-molecule microarray binders of probe aWnt5a, primary screen, biochemical, biotinylated probe, 635/667 nm fluorescence (AID 1113); settings: higher = more signal;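 also: score merges 667 nm fluorescence intensity with signal-to-noise per printed feature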
[7] = small-molecule microarray binders of probe aShh, primary screen, biochemical, biotinylated probe, 635/667 nm fluorescence (AID 1114); settings: higher = more signal;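 also: probe is biotin-labelled aShh protein from a stem cell growth factor screen; measures binding of labelled protein to compounds printed on the slide; score merges feature fluorescence at 667 nm with signal-to-noise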
[8] = small-molecule microarray binders of probe aNog, primary screen, biochemical, biotinylated probe, 635/667 nm fluorescence (AID 1115); settings: higher = more signal;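 also: probe is biotinylated aNog protein used at 0.15 µg/mL for 1 h at 4 C; z-score combines 667 nm fluorescence of each spot with its signal to noise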
[9] = biological target: Torsin-1A-interacting protein 1 (Homo sapiens) (UniProt Q5JTV8); experiment: LAP1 binders from COS7 cell lysate, primary screen, small-molecule microarray, 635/667 nm fluorescence (AID 1116); settings: COS7-hLAP1 lysate binding, 635 nm fluorescence, higher = more signal
[10] = biological target: Alpha-bungarotoxin (Bungarus multicinctus) (UniProt P60615); experiment: alpha-bungarotoxin binders on microarray, profiling panel, artefact control for SMM control protein annotation, biochemical, small-molecule microarray, Alexa647 label, 635/667 nm fluorescence (AID 1117); settings: alpha-BTX-A647 binding fluorescence, higher = more signal
Chain of Alpha-bungarotoxin (Bungarus multicinctus) (P60615 whole entry, looked up): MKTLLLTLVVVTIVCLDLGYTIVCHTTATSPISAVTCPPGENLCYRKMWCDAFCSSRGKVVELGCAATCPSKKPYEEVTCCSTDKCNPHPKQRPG

Chain of Torsin-1A-interacting protein 1 (Homo sapiens) (Q5JTV8 whole entry, looked up): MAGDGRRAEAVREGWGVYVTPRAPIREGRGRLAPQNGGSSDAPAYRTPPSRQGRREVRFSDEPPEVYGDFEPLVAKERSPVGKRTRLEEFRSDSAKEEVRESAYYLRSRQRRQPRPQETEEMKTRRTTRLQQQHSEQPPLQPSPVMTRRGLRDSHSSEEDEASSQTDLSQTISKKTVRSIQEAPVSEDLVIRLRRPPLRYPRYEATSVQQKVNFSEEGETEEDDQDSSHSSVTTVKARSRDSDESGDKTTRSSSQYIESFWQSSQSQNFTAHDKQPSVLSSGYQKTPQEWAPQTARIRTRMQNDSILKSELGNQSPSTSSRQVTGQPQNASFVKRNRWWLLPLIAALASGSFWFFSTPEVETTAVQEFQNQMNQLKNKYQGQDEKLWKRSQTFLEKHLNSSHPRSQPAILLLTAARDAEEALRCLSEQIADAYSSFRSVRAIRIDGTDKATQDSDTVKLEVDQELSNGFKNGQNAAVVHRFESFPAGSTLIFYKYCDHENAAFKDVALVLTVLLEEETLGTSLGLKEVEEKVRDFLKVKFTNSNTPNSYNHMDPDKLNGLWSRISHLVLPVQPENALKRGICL
Chain of Left-right determination factor 2 (Homo sapiens) (O00292 whole entry, looked up): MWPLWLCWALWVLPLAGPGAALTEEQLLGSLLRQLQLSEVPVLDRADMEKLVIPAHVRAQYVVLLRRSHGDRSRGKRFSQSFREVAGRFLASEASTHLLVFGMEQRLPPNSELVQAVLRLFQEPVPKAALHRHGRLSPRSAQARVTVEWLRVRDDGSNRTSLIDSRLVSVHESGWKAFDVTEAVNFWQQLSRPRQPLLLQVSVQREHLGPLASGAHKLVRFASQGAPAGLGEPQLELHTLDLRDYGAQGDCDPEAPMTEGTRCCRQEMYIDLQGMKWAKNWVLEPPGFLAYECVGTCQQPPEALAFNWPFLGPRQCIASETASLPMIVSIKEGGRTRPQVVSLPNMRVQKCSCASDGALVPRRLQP

Row | Compound | composite z-score [1] | z-score [2] | composite z-score [3] | composite z-score [4] | composite z-score [5] | composite z-score [6] | composite z-score [7] | composite z-score [8] | composite z-score [9] | composite z-score [10]
1 | C=C[C@@H](OC)[C@H](OC(=O)Nc1ccc(OC)cc1)c1ccc(OC)c(O)c1 | -0.546 | 0.15 | -1.86 | -0.56 | -0.194 | -0.154 | -0.367 | -0.45 | -0.386 | -0.382
2 | NC(=O)[C@@H]1[C@H]2C(=O)O[C@H](c3ccccc3)[C@H](c3ccccc3)N2[C@H](c2ccc(OCCO)cc2)[C@@]12C(=O)Nc1ccc(C#CCCO)cc12 | -1.04 | -1.41 | -0.483 | 1.09 | 0.209 | 0.0973 | 0.166 | -0.329 | 0.628 | 1.13
3 | COCC(=C=CC[C@H](O)c1cccc(OCCO)c1)C[C@H](O)COCc1ccccc1 | 0.768 | -0.754 | -0.35 | -0.238 | -0.135 | 0.0037 | 0.191 | -0.0863 | 1.58 | -0.363
4 | COc1cc(NN2C(C(O)c3cc(OC)c(OC)c(OC)c3)C=CC3C(=O)N(c4ccccc4)C(=O)C32)cc(OC)c1OC (stereo not given) | 1.41 | -1.54 | 0.307 | 2.02 | 0.986 | 0.145 | -0.0193 | 0.756 | 1.56 | 2.35
5 | CN1C(=O)C2C(C1=O)C1C=C(CCCO)C2C(c2cccs2)N1Cc1cc2c(cc1Br)OCO2 (stereo not given) | 1.44 | -1.22 | 0.772 | 1.89 | 0.658 | 0.184 | 0.131 | -0.373 | 2.29 | 1.7
6 | CN(C)CCCCCCNC(=O)[C@@H]1C[C@@H]2C(=O)N[C@@H](CCCCN)C(=O)N2[C@@H]1c1ccc(O)cc1 | 1.53 | 0.805 | 1.62 | 2.11 | 0.347 | 1.28 | 2.47 | 1.96 | 4.63 | 3.03
7 | [N-]=[N+]=NCc1ccccc1[C@@H]1OC(c2ccc(OCCCO)cc2)=N[C@]1(Cc1ccccc1N=[N+]=[N-])C(=O)N1CCCCC1 | 1.41 | -2.12 | 0.0538 | 1.93 | 1.26 | -0.248 | -0.023 | -0.538 | 0.482 | 0.671
8 | COCCOC(=O)N1C(=O)[C@@]2(c3cc(C#CCCO)ccc31)[C@H](C(N)=O)[C@H]1C(=O)O[C@H](c3ccccc3)[C@H](c3ccccc3)N1[C@@H]2c1ccc(OCCO)cc1 | 1.28 | -1.14 | 0.957 | 1.1 | -0.351 | -0.0303 | 0.0253 | -0.371 | 1.46 | 0.787
9 | COc1ccc([Si](C)(C)[C@H]2[C@H](CC(=O)N3Cc4ccccc4C[C@H]3CO)O[C@@]3(C(=O)N(Cc4ccc(N5C(=O)c6cccc7cccc5c67)cc4)c4ccccc43)[C@@H]2C)cc1 | 1.3 | -3.26 | 0.952 | 0.732 | 0.049 | -0.124 | -0.279 | -0.49 | 1.65 | 0.609
10 | COCCOC(=O)N1C(=O)[C@@]2(c3cc(C#CCC(C(=O)OC)C(=O)OC)ccc31)[C@H](c1ccc(O)cc1)N1[C@H](c3ccccc3)[C@H](c3ccccc3)OC(=O)[C@H]1[C@@H]2C(=O)NC[C@H](O)c1ccccc1 | 1.33 | -0.496 | 0.485 | 1.91 | 0.67 | -0.0172 | -0.147 | -0.346 | 1.06 | 0.353
11 | COC(=O)[C@@]1(Cc2ccc(F)cc2)[C@H]2c3cc(C(=O)N(C)C)n(Cc4ccc(O)c(OC)c4)c3C[C@H]2CN1C(=O)c1ccccc1 | 0.347 | -1.05 | -0.0182 | 1.17 | -0.0337 | 0.0776 | 0.207 | -0.186 | -0.105 | 0.412
12 | C=CC1c2cc(O)c(OC)cc2CCN1Cc1ccc([N+](=O)[O-])o1 (stereo not given) | 0.0967 | 0.366 | -0.54 | 1.15 | 1.18 | 0.0306 | 0.13 | 0.57 | 1.82 | 0.899
13 | CCCNC(=O)[C@@]1(Sc2ccc(C)cc2)CC(=O)N(C(C)C)[C@@H]1c1ccc(CO)cc1I | -0.593 | -2.03 | -1.7 | 1.31 | 0.944 | -0.178 | -0.0553 | 0.909 | 0.669 | -0.432
14 | COCC1=C2[C@@H](CCc3ccccc3)OB(O)C[C@@H]2[C@@H]2C(=O)N(C)C(=O)[C@@H]2C1 | -0.152 | -1.2 | 0.211 | -0.344 | -0.294 | -0.0405 | -0.138 | -0.205 | 0.226 | -0.273
15 | COC(=O)[C@@]1(Cc2ccc(OC)cc2)[C@H]2c3cc(C(=O)N4CCCC4)n(Cc4ccc(OC(F)(F)F)cc4)c3C[C@H]2CN1C(=O)c1ccccc1 | -0.0023 | -2.48 | -0.251 | 1.72 | 1.13 | 0.402 | 0.358 | 1.65 | -0.401 | 1.25
16 | COc1ccc(C(=O)Nc2cccc(CN3C(=O)[C@@]4(O[C@@H](CC(=O)N(CCO)Cc5ccccc5)[C@H]([Si](C)(C)c5ccc(OC)cc5)[C@H]4C)c4ccccc43)c2)cc1 | 1.18 | -3.89 | 0.344 | 0.822 | -0.0254 | -0.187 | -0.206 | -0.38 | 1.12 | 0.681
17 | COCCCNC(=O)[C@@]1(Sc2ccc(C)cc2)CC(=O)N(Cc2ccccc2Cl)[C@@H]1c1ccc(CO)cc1I | -0.747 | -1.94 | -1.6 | -0.434 | 0.717 | -0.28 | 0.0115 | -0.323 | -1.36 | -0.659
18 | CC(C)(C)OC(=O)CC[C@]12N=C(c3ccc(OCCCO)cc3)O[C@H]1c1ccccc1N(Cc1ccccc1)C2=O | 0.552 | -2.09 | 0.27 | 0.42 | 0.348 | -0.0765 | -0.0969 | 0.963 | 1.36 | 1.28
19 | COCCOC(=O)N1C(=O)[C@@]2(c3cc(C#CC4=CCCCC4)ccc31)[C@H](C(=O)N1CCCCCCC1)[C@H]1C(=O)O[C@H](c3ccccc3)[C@H](c3ccccc3)N1[C@@H]2c1ccc(OCCO)cc1 | 1.18 | -2.08 | 0.654 | 1.02 | 1.04 | 0.302 | 0.936 | -0.412 | 1.05 | 0.845
20 | [N-]=[N+]=Nc1ccccc1C[C@@]1(C(=O)O)N=C(c2ccc(OCCCO)cc2)O[C@@H]1c1ccccc1N=[N+]=[N-] | 1.26 | -1.26 | 0.0656 | 2.45 | 1.12 | -0.034 | 0.108 | 1.27 | 1.79 | 1.32
21 | CC(C)c1ccc(NN2C(C(O)Cc3ccccc3)C=CC3C(=O)N(c4ccccc4)C(=O)C32)cc1 (stereo not given) | 1.33 | 0.843 | 0.126 | 2.05 | 0.744 | -0.0819 | 0.23 | 1.53 | 0.98 | 1.06
22 | C=CCC(OC(C)=O)[C@@H]1[C@@H](N(Cc2ccc(-c3ccccc3)cc2)C(=O)Cc2ccc(F)cc2)c2cc(OCCCO)ccc2N1C(=O)Cc1ccc2ccccc2c1 (stereo not given in full) | -0.333 | 0.482 | 0.0808 | 1.07 | 0.743 | 0.0495 | -0.153 | 0.0335 | 0.542 | -0.0297
23 | COc1ccc([Si](C)(C)[C@@H]2[C@@H](CCn3cc([C@H](O)c4ccccc4)nn3)O[C@]3(C(=O)N(Cc4cccc(N5C(=O)c6cccc7cccc5c67)c4)c4ccccc43)[C@H]2C)cc1 | 1.04 | -2.89 | -1.54 | 0.114 | 0.364 | -0.232 | -0.221 | 0.262 | -0.364 | 0.0544
24 | [N-]=[N+]=Nc1ccccc1[C@@H]1OC(c2ccc(OCCCO)cc2)=N[C@]1(Cc1ccccc1)C(=O)NCc1ccccc1 | 0.656 | -2.53 | -0.0068 | 2.46 | 1.33 | 0.166 | 0.628 | 1.95 | 2.27 | 2.92
25 | CCN(CC)c1ccc(N2CC=CC34O[C@@H]5C=CCCOC(=O)C5[C@H]3C(=O)N(CCO)[C@@H]4C2=O)cc1 (stereo not given in full) | -0.595 | -0.362 | -1.37 | -0.547 | -0.183 | -0.214 | -0.26 | 2.13 | -1.01 | 0.253
26 | COC(=O)C1=CC(CCCO)=CC(c2ccc(CN3CCCC3)cc2)N(Cc2cc3c(cc2Br)OCO3)C=C1C(=O)OC (stereo not given) | 1.39 | -0.803 | 0.688 | 1.9 | 0.795 | 0.212 | 0.839 | -0.603 | 1.48 | 0.853
27 | COC(=O)C1N=C(c2ccc(OCCCO)cc2)N(c2ccccc2)O1 (stereo not given) | 0.154 | -2.69 | 0.681 | 0.933 | 0.576 | -0.196 | -0.0681 | 0.438 | 0.924 | 2.07
28 | C=CCC(OC(C)=O)[C@@H]1[C@@H](N(Cc2cccc3ccccc23)C(=O)c2ccc(-c3ccccc3)cc2)c2cc(OCCCO)ccc2N1C(=O)c1ccc(-c2ccccc2)cc1 (stereo not given in full) | 0.635 | -0.681 | 0.385 | 0.603 | 1.16 | -0.0819 | 0.0899 | 0.355 | 0.35 | 0.439
29 | C=C(/C(=C/C[C@H](OC(=O)c1ccncc1)c1ccccc1OCCO)c1cnc2ccccc2c1)C(C)C | 1.41 | -2.63 | 1.05 | 0.547 | -0.558 | 0.0374 | 0.172 | -0.0809 | 0.358 | 1.73
30 | COCCOC(=O)N1C(=O)[C@@]2(c3cc(C#Cc4ccc(OC)cc4)ccc31)[C@H](C(=O)NC[C@H](O)c1ccccc1)[C@H]1C(=O)O[C@H](c3ccccc3)[C@H](c3ccccc3)N1[C@@H]2c1ccc(OCCO)cc1 | 1.42 | -1.52 | 0.46 | 1.16 | -0.0063 | 0.0031 | 0.0469 | 0.371 | 1.14 | 1.53
